{"source": "PubChem BioAssay (Tox21)", "note": "Inconclusive results are not listed. Calls of active or inactive are those of the source. The call rests on the fitted dose curve; in most records, active means well fitted cell-killing curve with a large enough effect in the repeat runs; inconclusive means weak or mixed curves; inactive means no such curve, though single readings can be large or run the other way. On the % scale 0 is the no-effect control and ±100 the full control effect; potency means the concentration at half of the fitted maximal effect."}
{"assay": "qHTS assay to identify small molecule agonists of the peroxisome proliferator-activated receptor delta (PPARd) signaling pathway - cell viability counter screen (AID 743211); further: nearly all actives have a fitted effect of over 55% in size", "details": "PPARd-bla HEK293H viability, CellTiter-Glo luminescence, 17 h; series mostly up to 62.6 µM; activity change, negative = cytotoxicity: at the top concentration", "method_in_brief": "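Read-out: CellTiter-Glo luminescence, 30 min RT, measured in the same wells as the beta-lactamase reporter. Cells: GeneBLAzer PPAR delta UAS-bla HEK293H, 3000 cells/well, compound exposure 17 h at 37C.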"}
{"smiles": "COc1ccc(NC(=O)CC(C)=O)cc1", "activity change, negative = cytotoxicity": "0.356% (inactive)"}
{"smiles": "Cc1cccc(C)c1NC(=O)c1ccc(N)cc1", "activity change, negative = cytotoxicity": "1.25% (inactive)"}
{"smiles": "O[C@@H]([C@H](O)[C@H](O)CBr)[C@H](O)CBr", "activity change, negative = cytotoxicity": "1.94% (inactive)"}
{"smiles": "CCCCCCCC", "activity change, negative = cytotoxicity": "8.16% (inactive)"}
{"smiles": "Cl[Si](Cl)(c1ccccc1)c1ccccc1", "activity change, negative = cytotoxicity": "0.182% [at 81.1 µM] (inactive)"}
{"smiles": "OCC(F)(F)F", "activity change, negative = cytotoxicity": "6.5% [at 81.1 µM] (inactive)"}
{"smiles": "C=CCCC(=O)/C=C/C1C(C)=CCCC1(C)C", "note": "(stereo not drawn)", "activity change, negative = cytotoxicity": "-1.09% (inactive)"}
{"smiles": "C[C@H]1NCc2cc(-c3ccc4c(=O)c(C(=O)O)cn(C5CC5)c4c3OC(F)F)ccc21", "activity change, negative = cytotoxicity": "1.64% [at 29.1 µM] (inactive)"}
{"smiles": "CCOC(=O)c1ccc(C2CCC(NC[C@H](O)COc3ccc(O)c(NS(C)(=O)=O)c3)CC2)cc1", "note": "(stereo partly drawn)", "Potency": "35.9 µM (active)"}
{"smiles": "Cc1ccc(C)cc1", "activity change, negative = cytotoxicity": "5.97% (inactive)"}
{"smiles": "CCCNCCC", "activity change, negative = cytotoxicity": "-0.338% [at 81.1 µM] (inactive)"}
{"smiles": "O=C(Oc1ccccc1)Oc1ccccc1", "activity change, negative = cytotoxicity": "-3.59% (inactive)"}
{"smiles": "Cc1nc2n(c(=O)c1CCN1CCC(c3noc4cc(F)ccc34)CC1)CCCC2", "activity change, negative = cytotoxicity": "-1.39% (inactive)"}
{"smiles": "Oc1cc(Cl)cc(Cl)c1Cl", "activity change, negative = cytotoxicity": "-15.6% [at 81.1 µM] (inactive)"}
{"smiles": "Nc1ccc(NCCO)c([N+](=O)[O-])c1", "activity change, negative = cytotoxicity": "1.39% (inactive)"}
{"smiles": "Clc1sc(Cl)c(Cl)c1Cl", "activity change, negative = cytotoxicity": "3.67% (inactive)"}
{"smiles": "O=c1c(O)c(-c2ccc(O)cc2O)oc2cc(O)cc(O)c12", "activity change, negative = cytotoxicity": "9.27% (inactive)"}
{"smiles": "COc1cc2nc(N3CCN(C(=O)c4ccco4)CC3)nc(N)c2cc1OC", "activity change, negative = cytotoxicity": "-16.8% [at 29.1 µM] (inactive)"}
{"smiles": "CC(CO)Oc1ccccc1", "note": "(stereo not drawn)", "activity change, negative = cytotoxicity": "0.601% [at 81.1 µM] (inactive)"}
{"smiles": "OC[C@@H](O)[C@@H](O)CO", "activity change, negative = cytotoxicity": "5.85% (inactive)"}
{"smiles": "COc1cc(C)ccc1O", "activity change, negative = cytotoxicity": "-27.9% (inactive)"}
{"smiles": "CN(C)[C@@H](CCOc1cccc2ccccc12)c1ccccc1", "Potency": "23.7 µM (active)"}
{"smiles": "CC(=O)Oc1cc2c(s1)CCN(C(C(=O)C1CC1)c1ccccc1F)C2", "note": "(stereo not drawn)", "activity change, negative = cytotoxicity": "-1.39% (inactive)"}
{"smiles": "Cc1ccc(-c2ccccc2)cc1", "activity change, negative = cytotoxicity": "7.44% (inactive)"}
{"smiles": "FC(F)(F)c1cccc(Cl)c1", "activity change, negative = cytotoxicity": "4.6% (inactive)"}
{"smiles": "CCCC[P+](C)(CCCC)CCCC", "activity change, negative = cytotoxicity": "-7.77% [at 81.1 µM] (inactive)"}
{"smiles": "COc1ccc(-c2coc3cc(O)ccc3c2=O)cc1", "activity change, negative = cytotoxicity": "6.1% (inactive)"}
{"smiles": "CC(C)(C)CC(C)(C)c1ccc(Nc2ccc(C(C)(C)CC(C)(C)C)cc2)cc1", "activity change, negative = cytotoxicity": "-7.52% [at 5.95 µM] (inactive)"}
{"smiles": "O=S(=O)(O)c1ccc(N=Nc2c(O)ccc3ccccc23)cc1", "activity change, negative = cytotoxicity": "-25.4% (inactive)"}
{"smiles": "C=CC(C)(CCC=C(C)C)OC=O", "note": "(stereo not drawn)", "activity change, negative = cytotoxicity": "5.19% (inactive)"}
{"smiles": "CCCCCCCCCCOC(=O)c1ccccc1C(=O)OCCCCCCCC", "activity change, negative = cytotoxicity": "-25.6% (inactive)"}
{"smiles": "CCCC(=O)OCCc1ccccc1", "activity change, negative = cytotoxicity": "13% (inactive)"}
{"smiles": "CCCCCCCC/C=C\\CCCCCCCCN", "activity change, negative = cytotoxicity": "5.14% (inactive)"}
{"smiles": "OC/C=C/CO", "activity change, negative = cytotoxicity": "5.82% (inactive)"}
{"smiles": "C#CC1(O)CC[C@H]2[C@@H]3CCC4=CCCC[C@@H]4[C@H]3CC[C@@]21C", "note": "(stereo partly drawn)", "Potency": "11.9 µM (active)"}
{"smiles": "O=S(=O)(O)c1ccc(Nc2nc(Nc3ccc(/C=C/c4ccc(Nc5nc(Nc6ccc(S(=O)(=O)O)cc6)nc(N(CCO)CCO)n5)cc4S(=O)(=O)O)c(S(=O)(=O)O)c3)nc(N(CCO)CCO)n2)cc1", "activity change, negative = cytotoxicity": "-1.15% (inactive)"}
{"smiles": "Cc1c(F)c(N2CCNC(C)C2)cc2c1c(=O)c(C(=O)O)cn2C1CC1", "note": "(stereo not drawn)", "activity change, negative = cytotoxicity": "1.51% (inactive)"}
{"smiles": "O=C(O)c1cccc(C(F)(F)F)c1", "activity change, negative = cytotoxicity": "1.02% (inactive)"}
